Only a selection was taken, and hits are over-represented in it overall.
miR-122 inh = miR-122 suppressors via Renilla sensor increase, primary screen, cell-based, Huh7 psiCHECK-miR122, Renilla luciferase, single point; activation, % at 12.5 µM; 340,000 compounds, 0.14% hits; 48 h;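 active = mean activation of 30% or more, with every replicate also reaching 30%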;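 note: higher luciferase signal means stronger suppression of miR-122 activity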
Hits are given with their value; i = inactive.

SMILES | miR-122 inh
C[C@H](O)C#Cc1cnc2c(c1)C(=O)N([C@@H](C)CO)C[C@H](C)[C@@H](CN(C)Cc1cncnc1)O2 | i
COCC#Cc1ccc2c(c1)O[C@@H](CN(C)Cc1cncnc1)[C@H](C)CN([C@@H](C)CO)S2(=O)=O | i
CCCNC(=O)N(C)C[C@@H]1Oc2ncc(C#CCC3CCCC3)cc2C(=O)N([C@@H](C)CO)C[C@H]1C | i
CC(C)CC#Cc1ccc2c(c1)O[C@@H](CN(C)C(=O)C1CCOCC1)[C@H](C)CN([C@H](C)CO)S2(=O)=O | i
COCC#Cc1cnc2c(c1)C(=O)N([C@H](C)CO)C[C@@H](C)[C@H](CN(C)C(=O)Nc1ccccc1OC)O2 | i
C[C@H](CO)N1C[C@H](C)[C@@H](CN(C)Cc2ccc3c(c2)OCO3)Oc2c(NC(=O)Nc3ccccc3)cccc2C1=O | i
CN1C(=O)c2cc(NC(=O)c3cccs3)ccc2OC[C@H]2O[C@@H](CC(=O)N3CCCCC3)CC[C@H]21 | 37
C[C@@H]1CN([C@@H](C)CO)C(=O)c2cc(C#CC3CC3)cnc2O[C@H]1CN(C)Cc1ccncc1 | i
C[C@H](CO)N1C[C@H](C)[C@H](CN(C)C(=O)CC2CC2)Oc2cc(C3=CCCCC3)ccc2S1(=O)=O | i
CCCC#Cc1cnc2c(c1)C(=O)N([C@H](C)CO)C[C@H](C)[C@H](CN(C)Cc1cccnc1)O2 | i
Cc1sc2ncnc(N/N=C/c3ccccc3O)c2c1C | 37
COc1ccc(C#Cc2ccc3c(c2)O[C@H](CN(C)C(=O)NC2CCCCC2)[C@@H](C)CN([C@H](C)CO)S3(=O)=O)cc1 | i
CCCC(=O)Nc1ccc2c(c1)C(=O)N(C)[C@@H]1CC[C@H](CC(=O)NCC(F)(F)F)O[C@H]1CO2 | 37
COc1cccc(C#Cc2ccc3c(c2)O[C@@H](CN(C)C(=O)CN2CCOCC2)[C@H](C)CN([C@H](C)CO)S3(=O)=O)c1 | i
CCn1nc(C)cc1-c1nnc(Sc2ncc([N+](=O)[O-])s2)n1C | 45
C[C@@H]1CN([C@@H](C)CO)S(=O)(=O)c2ccc(C#CCC3CCCC3)cc2O[C@@H]1CN(C)C(=O)CC1CC1 | i
C[C@@H](O)C#Cc1ccc2c(c1)O[C@@H](CN(C)C(=O)Cc1ccccn1)[C@@H](C)CN([C@@H](C)CO)S2(=O)=O | i
C[C@@H]1CN([C@H](C)CO)S(=O)(=O)c2ccc(C#Cc3ccccc3F)cc2O[C@H]1CN(C)C(=O)Cc1ccccc1 | i
C[C@H]1CN([C@@H](C)CO)S(=O)(=O)c2ccc(C#Cc3ccccc3F)cc2O[C@@H]1CN(C)C(=O)Cc1ccccc1 | i
CN1C(=O)c2cc(NC(=O)Cc3cccs3)ccc2OC[C@@H]2O[C@H](CC(=O)NCC3CCCCC3)CC[C@@H]21 | i
C/C=C/c1ccc2c(c1)O[C@H](CN(C)S(C)(=O)=O)[C@H](C)CN([C@H](C)CO)S2(=O)=O | i
C[C@H]1CN([C@@H](C)CO)C(=O)c2cc(-c3ccccc3)cnc2O[C@H]1CN(C)C(=O)c1cccnc1 | i
CCCC#Cc1cnc2c(c1)C(=O)N([C@@H](C)CO)C[C@@H](C)[C@H](CN(C)C(=O)C1CC1)O2 | i
CCCC(=O)Nc1ccc2c(c1)C(=O)N(C)[C@H]1CC[C@@H](CC(=O)NCC(F)(F)F)O[C@H]1CO2 | i
CCC(=O)N(C)C[C@H]1Oc2cc(-c3cccc(C#N)c3)ccc2S(=O)(=O)N([C@H](C)CO)C[C@H]1C | i
SMILES | miR-122 inh
CCCNC(=O)Nc1ccc2c(c1)OC[C@H](C)N(C)C[C@@H](C)[C@H](OC)CN(C)C2=O | i
COCC#Cc1ccc2c(c1)O[C@@H](CN(C)C(=O)COC)[C@H](C)CN([C@H](C)CO)S2(=O)=O | i
CC(C)C#Cc1ccc2c(c1)O[C@H](CN(C)C(=O)c1ccccc1)[C@H](C)CN([C@H](C)CO)S2(=O)=O | i
COCC#Cc1ccc2c(c1)O[C@@H](CN(C)C(=O)C1CCCCC1)[C@@H](C)CN([C@H](C)CO)S2(=O)=O | i
C[C@@H]1CN([C@@H](C)CO)S(=O)(=O)c2ccc(C#C[C@@H](C)O)cc2O[C@@H]1CN(C)Cc1cccnc1 | i
O=C1NC(=O)/C(=C\c2ccccc2OCc2ccc([N+](=O)[O-])cc2)N1 | 37
COCC(=O)N(C)C[C@@H]1Oc2cc(-c3cncnc3)ccc2S(=O)(=O)N([C@H](C)CO)C[C@H]1C | i
CO[C@H]1CN(C)C(=O)c2cc(NC(=O)C3CCOCC3)ccc2OC[C@@H](C)N(C)C[C@@H]1C | i
C[C@@H]1CN([C@@H](C)CO)S(=O)(=O)c2ccc(C#Cc3ccccc3F)cc2O[C@@H]1CN(C)C(=O)c1ccc2c(c1)OCO2 | 41
COc1cccc(C(=O)Nc2cc([N+](=O)[O-])ccc2N2CCN(C)CC2)c1 | i
CCC(=O)N1C[C@@H](C)[C@@H](OC)CN(C)C(=O)c2ccc(NS(C)(=O)=O)cc2OC[C@H]1C | i
C[C@H](CO)N1C[C@H](C)[C@@H](CN(C)C(=O)c2ccccc2)Oc2cc(-c3cccc(C#N)c3)ccc2S1(=O)=O | i
COc1ccc(C(=O)N[C@H](C(=O)Nc2nc3ccccc3[nH]2)C(C)C)cc1 | i
NC(=O)c1cn(-c2ccccc2)nc1-c1cc2ccccc2oc1=O | 77
CN1CCN(c2ccc(Cl)cc2NC(=O)c2ccc(S(=O)(=O)N3CCCCCC3)cc2)CC1 | 40
C/C=C/c1cnc2c(c1)C(=O)N([C@H](C)CO)C[C@H](C)[C@H](CN(C)C(=O)Nc1cccc(OC)c1)O2 | i
CNC[C@H]1Oc2ncc(C#CCC3CCCC3)cc2C(=O)N([C@H](C)CO)C[C@H]1C | i
CCCNC(=O)N1[C@H](CNC(=O)c2ccc(F)cc2)[C@H](c2ccccc2)[C@@H]1CO | 42
CCOc1ccc(S(=O)(=O)Nc2cccc(Cl)c2)cc1 | i
C[C@H](CO)N1C[C@H](C)[C@H](CN(C)Cc2ccccc2)Oc2ncc(-c3cncnc3)cc2C1=O | i
C[C@@H]1CN([C@@H](C)CO)S(=O)(=O)c2ccc(/C=C/c3ccccc3)cc2O[C@@H]1CN(C)C(=O)Nc1cccc(F)c1 | i
COCC(=O)N(C)C[C@@H]1Oc2cc(-c3cccc(F)c3)ccc2S(=O)(=O)N([C@H](C)CO)C[C@H]1C | i
C[C@H]1CN([C@@H](C)CO)C(=O)c2cc(C3=CCCCC3)cnc2O[C@H]1CN(C)Cc1ccccc1C(=O)O | i
C[C@@H]1CN([C@H](C)CO)S(=O)(=O)c2ccc(-c3cncnc3)cc2O[C@H]1CN(C)C(=O)Cc1cccnc1 | i
C[C@@H]1CN([C@@H](C)CO)C(=O)c2cc(N(C)C)ccc2O[C@@H]1CN(C)C(=O)Nc1ccc(F)cc1 | i
SMILES | miR-122 inh
C[C@@H]1CN([C@H](C)CO)C(=O)c2cc(-c3cncnc3)cnc2O[C@@H]1CN(C)Cc1cncnc1 | i
C[C@@H]1CN([C@@H](C)CO)C(=O)c2cccc(NC(=O)c3ccc(-c4nccs4)cc3)c2O[C@@H]1CN(C)Cc1ccc(C(=O)Nc2ccccc2N)cc1 | i
CCN(CC)CCOc1cccc(C(C)C)c1 | 36
C[C@@H]1CN([C@H](C)CO)S(=O)(=O)c2ccc(-c3cccc(C(=O)N(C)C)c3)cc2O[C@@H]1CN(C)C(=O)Nc1ccccc1 | i
CCCC(=O)Nc1ccc2c(c1)C(=O)N(C)C[C@@H](OC)[C@@H](C)CN[C@@H](C)CO2 | i
CCOc1ccc(-c2nnc(SCC(=O)Nc3ccc4c(c3)c3ccccc3n4CC)n2N)cc1 | 54
